These results are taken from PubChem BioAssay AID504454 (NMMLSC, 2011).

The campaign covered roughly 340,000 compounds. About 1,400 (0.41%) were called active. What follows is part of a selection rich in actives, with near analogues and random picks from the rest. A number with no mark means an inactive call.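 The calls were made as follows: active = response above a set limit, near 3 SD of response in nonfluorescent compounds (cut at about 42% in these data); inactive = the rest.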

For this experiment, the target named is Beta-2 adrenergic receptor (Homo sapiens) (UniProt P07550). Description: beta2AR agonists driving receptor internalization, primary screen, cell-based, FAP fluorogen, flow cytometry (AID 504454). The conditions noted are these: Am2.2-beta2AR cells, stronger effect = higher value, concentration not given here. A general note: A flow cytometer gives signals particle by particle.
Beta-2 adrenergic receptor (Homo sapiens), sequence (P07550 whole entry, looked up): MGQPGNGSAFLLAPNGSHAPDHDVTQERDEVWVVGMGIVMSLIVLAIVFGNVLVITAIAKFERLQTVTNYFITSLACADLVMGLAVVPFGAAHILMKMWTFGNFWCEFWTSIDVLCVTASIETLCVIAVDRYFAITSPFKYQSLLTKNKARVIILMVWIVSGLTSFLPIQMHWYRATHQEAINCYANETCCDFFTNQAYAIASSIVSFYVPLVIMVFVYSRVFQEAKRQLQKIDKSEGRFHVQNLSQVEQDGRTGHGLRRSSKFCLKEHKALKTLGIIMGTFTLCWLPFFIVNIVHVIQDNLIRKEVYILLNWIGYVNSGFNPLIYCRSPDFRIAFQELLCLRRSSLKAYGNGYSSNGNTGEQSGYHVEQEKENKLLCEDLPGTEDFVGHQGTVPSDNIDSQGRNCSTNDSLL
`Cc1ccc(C(=O)N/C(=C\c2ccco2)C(=O)N2CCSCC2)cc1C`: the response was -0.71%.

Take `O=C1C=C(NS(=O)(=O)c2ccccc2)C(=O)c2ccccc21`: the response is 1.55%.

For the compound `CCOc1ccccc1N1C(=O)CC(Sc2nccc(C)n2)C1=O` (stereo not drawn), the response was 47.5% (active).

Take `COc1ccc(C2c3[nH]c4ccccc4c3CCN2CCCn2cccn2)cc1C` (stereo not drawn): the response is -1.99%.

Regarding `C#CCN1CC(C)/C(=N/O)CC1C` (stereo not drawn), the response was -6.18%.

On to `CCN1CCN(C(=O)CSc2ccc(C)cc2)CC1`, for which the response is 11.4%.

Take `COc1cc(C2C3=C(CCCC3=O)OC3=C2C(=O)CCC3)ccc1OCC(=O)Nc1ccccc1`: the response is 3.2%.

For `Cc1ccc(Sc2cc(N3CCOCC3)nc(-c3ccccc3)n2)cc1`, the response is 42.7% (active).

On to `COc1ccc(C2c3ccc(O)cc3Oc3ncn(CCCO)c(=N)c32)cc1OC` (stereo not drawn), for which the response is -10.4%.

On to `CC1=C(C)CC(C(=O)NNC(=O)c2ccccc2O)C(C(=O)O)C1` (stereo not drawn), for which the response is -13%.

Take `Cc1ccc(CN2CCN(/N=C/c3cccnc3)CC2)c(C)c1`: the response was 4.74%.

As to `COC(CNC(=O)Cn1ncc2ccsc2c1=O)OC`, the response was 1.39%.

As to `COc1cc(OC)cc(C(=O)NNC(=O)CCOc2ccccc2OC)c1`, the response is 4.38%.

Take `CC(C)CCNC(=O)c1ccc2c(Cl)c3c(nc2c1)CCC3`: the response was -1.39%.

With `CSc1ccc(CNC(=O)c2ccc(NC(=O)C3=CSCCO3)cc2)cc1`, the response was 98.2% (active).

With `CSc1ccc(CCNC(=O)C2CCN(c3nnc(-n4cccc4)s3)CC2)cc1`, the response is 77.9% (active).

Consider `COc1ccc(Cl)cc1NC(=O)CN1CCN(C(=O)N2CCOCC2)CC1`, for which the response was 1.88%.

Regarding `COc1ccc(OC(C)C(=O)Nc2cccnc2)cc1` (stereo not drawn), the response was -1.88%.

As for `O=C(N[C@@H](Cc1ccccc1)C(=O)OCc1ccccc1)c1nc[nH]c1C(=O)NC1CCNCC1`, the response was -6.96%.

On to `O=C(CNC(=O)c1ccccc1F)OCC(=O)c1c[nH]c2ccccc12`, for which the response is 10.7%.

In the case of `CC1=C(C)CC(C(=O)NNC(=O)c2csc3c2CCC(C(C)(C)C)C3)C(C(=O)O)C1` (stereo not drawn), the response is 61% (active).

`COc1ccc(CCNC(=O)C2CCN(c3nn4c(=O)cc(C)nc4s3)CC2)cc1OC`: the response is 2.26%.

For the compound `Cc1cc(C)cc(C(=O)N(CCc2ccccc2)C2=CC3CCC(C2)N3C)c1` (stereo not drawn), the response is 11.3%.

In the case of `CC(=O)Nc1ccc(NC(=O)C2CCCN(S(=O)(=O)c3ccc(Cl)cc3)C2)cc1` (stereo not drawn), the response was -2.61%.

In the case of `COc1cc2c(cc1OC)C(/C=C/c1ccco1)=NCC2`, the response was -9.05%.

Turning to `CCCn1c(C)cc(/C=C(\C#N)C(=O)OCC(=O)Nc2cc(OC)c(OC)c(OC)c2)c1C`, the response was -0.22%.

Regarding `CCN(CC)S(=O)(=O)c1ccc(N2CCCC2)c(NC(=O)c2ccc([N+](=O)[O-])o2)c1`, the response was 5.38%.

For the compound `C=CCNC(=O)C1CC=CCC1C(=O)O` (stereo not drawn), the response is -0.29%.

In the case of `O=C(COc1cccnc1[N+](=O)[O-])Nc1ccc(Cl)cc1F`, the response was -3.75%.

Take `CCCNC(=O)N1CCC(c2ccc3c(c2)OCO3)CC1`: the response is 6.03%.

As for `COc1ccc2c(c1OC)C(=O)OC2Nc1nc(-c2ccccc2)cs1` (stereo not drawn), the response was 43.4% (active).

Consider `C=CCOc1ccc(/C=C2/C(=O)ON=C2C)cc1OCC`, for which the response was 4.94%.

As to `CCCC(=O)Nc1nnc(CC(=O)OCC)s1`, the response was 8.2%.

For `C#CCOCCOCCOCCNc1nc(N2CCN(C(=O)CCCCCCCCCCNC(=O)[C@H](CCCCN)n3cc(C)nn3)CC2)nc(N2CCN(C(=O)CCCCCCCCCCNC(=O)[C@H](CO)n3cc(CCCSC)nn3)CC2)n1`, the response was 77% (active).

Take `COc1cc(C(C(=O)NC2CCCC2)N(C(=O)c2ccco2)c2ccccc2C(C)=O)cc(OC)c1OC` (stereo not drawn): the response is 2.2%.

`COc1ccc2c(c1OC)C(=O)N(c1ccc(O)cc1)C2`: the response was 5.16%.

Take `COc1cc(C(=O)NCc2ccncc2)cc(Br)c1OCc1ccccc1`: the response is 7.17%.

Take `O=S(=O)(Nc1ccc2cn[nH]c2c1)c1ccccc1`: the response was 4.15%.

Take `COc1ccc(C2=Nn3c(nnc3-c3ccccc3OC)SC2)cc1OC1CCCC1`: the response is 29.8%.

Take `Cc1ccc(OCC(=O)Nc2ccc(-c3nc4ncccc4o3)cc2)cc1`: the response was 117% (active).

As for `COc1ccc(Cl)cc1N(CC(=O)N/N=C/c1ccc(OCC(N)=O)cc1)S(C)(=O)=O`, the response is -3.08%.

As for `CCc1nc(N2CCN(C(C)=O)CC2)c2c3c(sc2n1)CCCC3`, the response is -8.93%.

Regarding `Cc1ccc(NC(=O)COc2ccc(/C=C3/NC(=O)NC3=O)cc2)cc1`, the response was 7.62%.

Regarding `COc1ccc(CC(=O)Nc2nc(-c3ccc(F)c(F)c3)cs2)cc1OC`, the response was 44% (active).

Regarding `O=C(c1ccccc1)c1ccc2nc(N3CCCCC3)c3nncn3c2c1`, the response was -11.4%.

Turning to `Cc1nc2ccccc2c(-c2ccccc2)c1C(=O)c1ccccc1`, the response is 105% (active).

For the compound `COc1cccc(NC(=O)c2ccc3c(SCC(=O)O)c4c(nc3c2)CCCC4)c1`, the response was 1.27%.

Turning to `Cc1ccc2nc(-c3ccc(NC(=O)c4cccnc4)cc3)oc2c1`, the response was 17.5%.

Consider `COc1ccc(OC)c(CCNC(=O)CCn2ccc3cc(S(=O)(=O)N4CCCC4)ccc32)c1`, for which the response is 1.18%.

With `CCc1ccccc1NC(=O)[C@@H]1CCC(=O)N1C1OC(=O)c2c1ccc(OC)c2OC` (stereo partly drawn), the response is 11.2%.

For `CCCN(CCC)S(=O)(=O)c1ccc(C(=O)NNC(=O)c2cc(OC)c(OC)c(OC)c2)cc1`, the response is 4.58%.

Turning to `CSc1nc(-c2ccccc2)nc(C(Cl)Cl)n1`, the response is 81.7% (active).

On to `O=C(Cn1nc(Cc2cccnc2)c2ccccc2c1=O)NCC1CCCO1` (stereo not drawn), for which the response is -13.8%.

Turning to `COC(=O)N/N=C/c1cn(CCCOc2ccc(C)cc2)c2ccccc12`, the response is 105% (active).

With `CC(NC(=O)c1ccccc1C(=O)O)c1ccc(-n2ccnc2)cc1` (stereo not drawn), the response is -8.08%.

With `COc1cc(/C=C2/C(=O)ON=C2C)ccc1OCc1ccccc1F`, the response is 88.8% (active).

In the case of `CCc1cc(-c2nnc(SCC(=O)NC3CC3)n2C)cs1`, the response was -9.66%.

Consider `CCOC(=O)c1cnc(SCC(=O)Nc2ccccc2C(=O)OC)nc1N`, for which the response is 2.55%.

As for `CCOC(=O)c1c(-c2ccccc2)oc2cc(Br)c(O)c(C=O)c12`, the response was 56.8% (active).

On to `O=C(/C=C/c1ccc(Cl)cc1Cl)c1cccnc1`, for which the response was 6.98%.

Regarding `COC(=O)c1ccccc1NC(=O)C1CCN(S(=O)(=O)c2cc(OC)ccc2OC)CC1`, the response is 4.15%.

On to `COc1cccc(OC)c1C(=O)OCC(=O)/C(C#N)=C(\C)N`, for which the response was 13.3%.

Turning to `C#CCOCCOCCOCCNc1nc(N2CCN(C(=O)CCCCCCCCCCNC(=O)[C@H]([C@@H](C)CC)n3cc(CCCCN=C(N)N)nn3)CC2)nc(N2CCN(C(=O)CCCCCCCCCCNC(=O)[C@H](CO)n3cc(CCCSC)nn3)CC2)n1`, the response is 96.3% (active).
